{
  "source": "paper PMC11062922",
  "about": "(Nature Chemical Biology, 2023)",
  "set-up_in_all_cases": "species or system human, MV4-11 + K-562 + COLO205 + SK-N-BE2 + OVCAR-8",
  "key": {"ACVR1B": {"tested_on": "ACVR1B", "conditions": "read-out: apparent Kd, compound concentrations: 100 nM and 1000 nM (sheet 'Samples'), n = 1"}, "ATM": {"tested_on": "ATM", "conditions": "read-out: apparent Kd; compound concentrations: 100 nM and 1000 nM (sheet 'Samples'), CATDS: 0.55136512573741903; n = 1"}, "PIP4K2C": {"tested_on": "PIP4K2C", "conditions": "read-out: apparent Kd; compound concentrations: 100 nM and 1000 nM (sheet 'Samples'), CATDS: 0.19748549423912701; n = 1"}, "PRKAG2": {"tested_on": "PRKAG2", "conditions": "read-out: apparent Kd; compound concentrations: 100 nM and 1000 nM (sheet 'Samples'), CATDS: 0.19909509316552701; n = 1"}, "ACVR2B": {"tested_on": "ACVR2B", "conditions": "read-out: apparent Kd, compound concentrations: 100 nM and 1000 nM (sheet 'Samples'), n = 1"}, "BUB1": {"tested_on": "BUB1", "conditions": "read-out: apparent Kd; compound concentrations: 100 nM and 1000 nM (sheet 'Samples'), CATDS: 2.9368799543599802E-2; n = 1"}, "CIT": {"tested_on": "CIT", "conditions": "read-out: apparent Kd; compound concentrations: 100 nM and 1000 nM (sheet 'Samples'), CATDS: 3.19087660473499E-2; n = 1"}, "CSNK1D": {"tested_on": "CSNK1D", "conditions": "read-out: apparent Kd, compound concentrations: 100 nM and 1000 nM (sheet 'Samples'), n = 1"}, "CSNK1E": {"tested_on": "CSNK1E", "conditions": "read-out: apparent Kd, compound concentrations: 100 nM and 1000 nM (sheet 'Samples'), n = 1"}, "EPHA1": {"tested_on": "EPHA1", "conditions": "read-out: apparent Kd; compound concentrations: 100 nM and 1000 nM (sheet 'Samples'), CATDS: 4.4029751359189198E-2; n = 1"}, "FLT3": {"tested_on": "FLT3", "conditions": "read-out: apparent Kd; compound concentrations: 100 nM and 1000 nM (sheet 'Samples'), CATDS: 4.1263088221053297E-2; n = 1"}, "FRK": {"tested_on": "FRK", "conditions": "read-out: apparent Kd; compound concentrations: 100 nM and 1000 nM (sheet 'Samples'), CATDS: 4.1342549308714401E-2; n = 1"}, "FYN": {"tested_on": "FYN", "conditions": "read-out: apparent Kd; compound concentrations: 100 nM and 1000 nM (sheet 'Samples'), CATDS: 3.5075113560986498E-2; n = 1"}, "MAPK14": {"tested_on": "MAPK14", "conditions": "read-out: apparent Kd, compound concentrations: 100 nM and 1000 nM (sheet 'Samples'), n = 1"}, "MAPKAPK2": {"tested_on": "MAPKAPK2", "conditions": "read-out: apparent Kd, compound concentrations: 100 nM and 1000 nM (sheet 'Samples'), n = 1"}, "NLK": {"tested_on": "NLK", "conditions": "read-out: apparent Kd; compound concentrations: 100 nM and 1000 nM (sheet 'Samples'), CATDS: 0.113621067973222; n = 1"}, "PKN3": {"tested_on": "PKN3", "conditions": "read-out: apparent Kd, compound concentrations: 100 nM and 1000 nM (sheet 'Samples'), n = 1"}, "PTK6": {"tested_on": "PTK6", "conditions": "read-out: apparent Kd; compound concentrations: 100 nM and 1000 nM (sheet 'Samples'), CATDS: 4.3994171841747899E-2; n = 1"}, "RET": {"tested_on": "RET", "conditions": "read-out: apparent Kd; compound concentrations: 100 nM and 1000 nM (sheet 'Samples'), CATDS: 0.126907733860845; n = 1"}, "RIPK2": {"tested_on": "RIPK2", "conditions": "read-out: apparent Kd, compound concentrations: 100 nM and 1000 nM (sheet 'Samples'), n = 1"}, "RIPK3": {"tested_on": "RIPK3", "conditions": "read-out: apparent Kd; compound concentrations: 100 nM and 1000 nM (sheet 'Samples'), CATDS: 3.6654773493518103E-2; n = 1"}, "SIK3": {"tested_on": "SIK3", "conditions": "read-out: apparent Kd; compound concentrations: 100 nM and 1000 nM (sheet 'Samples'), CATDS: 2.9281323909689301E-2; n = 1"}, "SLK": {"tested_on": "SLK", "conditions": "read-out: apparent Kd; compound concentrations: 100 nM and 1000 nM (sheet 'Samples'), CATDS: 3.3087406541094599E-2; n = 1"}, "TESK2": {"tested_on": "TESK2", "conditions": "read-out: apparent Kd; compound concentrations: 100 nM and 1000 nM (sheet 'Samples'), CATDS: 3.8437234907131197E-2; n = 1"}, "TGFBR1": {"tested_on": "TGFBR1", "conditions": "read-out: apparent Kd, compound concentrations: 100 nM and 1000 nM (sheet 'Samples'), n = 1"}, "TGFBR2": {"tested_on": "TGFBR2", "conditions": "read-out: apparent Kd; compound concentrations: 100 nM and 1000 nM (sheet 'Samples'), CATDS: 8.5809969501024E-2; n = 1"}, "CSNK1A1": {"tested_on": "CSNK1A1", "conditions": "read-out: apparent Kd; compound concentrations: 100 nM and 1000 nM (sheet 'Samples'), CATDS: 3.7842664233860401E-2; n = 1"}, "DDR1": {"tested_on": "DDR1", "conditions": "read-out: apparent Kd; compound concentrations: 100 nM and 1000 nM (sheet 'Samples'), CATDS: 5.25374061654219E-2; n = 1"}, "DDR2": {"tested_on": "DDR2", "conditions": "read-out: apparent Kd; compound concentrations: 100 nM and 1000 nM (sheet 'Samples'), CATDS: 4.2392371826783903E-2; n = 1"}, "GAK": {"tested_on": "GAK", "conditions": "read-out: apparent Kd; compound concentrations: 100 nM and 1000 nM (sheet 'Samples'), CATDS: 0.17328918321310699; n = 1"}, "MAPK10": {"tested_on": "MAPK10", "conditions": "read-out: apparent Kd; compound concentrations: 100 nM and 1000 nM (sheet 'Samples'), CATDS: 0.12973795747386199; n = 1"}, "MAPK8": {"tested_on": "MAPK8", "conditions": "read-out: apparent Kd; compound concentrations: 100 nM and 1000 nM (sheet 'Samples'), CATDS: 3.7066716076187299E-2; n = 1"}, "MAPK9": {"tested_on": "MAPK9", "conditions": "read-out: apparent Kd; compound concentrations: 100 nM and 1000 nM (sheet 'Samples'), CATDS: 0.1157117766231; n = 1"}, "PRKD2": {"tested_on": "PRKD2", "conditions": "read-out: apparent Kd; compound concentrations: 100 nM and 1000 nM (sheet 'Samples'), CATDS: 5.3704736783425001E-2; n = 1"}, "PRKD3": {"tested_on": "PRKD3", "conditions": "read-out: apparent Kd; compound concentrations: 100 nM and 1000 nM (sheet 'Samples'), CATDS: 4.4266829697393303E-2; n = 1"}},
  "note": "Read-outs that look alike come from different tables or passages of the source.",
  "data": [
    {"smiles": "NC(=O)c1cc(-c2ccncc2)cc(-c2ccccc2)c1N", "note": "[GSK625137A]", "values": [
      {"measurement": "potency estimated from few doses", "setting": "ACVR1B; CATDS: 0.24390652724185299", "result": 1010, "unit": "nM"},
      {"measurement": "potency estimated from few doses", "setting": "ATM", "result": 223, "unit": "nM"},
      {"measurement": "potency estimated from few doses", "setting": "PIP4K2C", "result": 1780, "unit": "nM"},
      {"measurement": "potency estimated from few doses", "setting": "PRKAG2", "result": 1730, "unit": "nM"}
    ]},
    {"smiles": "Nc1ncnc2c1ncn2-c1cccc(F)c1", "note": "[SKF-97560]", "values": [
      {"measurement": "potency estimated from few doses", "setting": "ACVR1B; CATDS: 5.4958812802740099E-2", "result": 352, "unit": "nM"},
      {"measurement": "potency estimated from few doses", "setting": "ACVR2B; CATDS: 3.61499985403008E-2", "result": 987, "unit": "nM"},
      {"measurement": "potency estimated from few doses", "setting": "BUB1", "result": 2060, "unit": "nM"},
      {"measurement": "potency estimated from few doses", "setting": "CIT", "result": 1490, "unit": "nM"},
      {"measurement": "potency estimated from few doses", "setting": "CSNK1D; CATDS: 4.1820376814662601E-2", "result": 661, "unit": "nM"},
      {"measurement": "potency estimated from few doses", "setting": "CSNK1E; CATDS: 3.1298508243452101E-2", "result": 1600, "unit": "nM"},
      {"measurement": "potency estimated from few doses", "setting": "EPHA1", "result": 581, "unit": "nM"},
      {"measurement": "potency estimated from few doses", "setting": "FLT3", "result": 684, "unit": "nM"},
      {"measurement": "potency estimated from few doses", "setting": "FRK", "result": 681, "unit": "nM"},
      {"measurement": "potency estimated from few doses", "setting": "FYN", "result": 1080, "unit": "nM"},
      {"measurement": "potency estimated from few doses", "setting": "MAPK14; CATDS: 3.4547137011971901E-2", "result": 1140, "unit": "nM"},
      {"measurement": "potency estimated from few doses", "setting": "MAPKAPK2; CATDS: 3.21088228610018E-2", "result": 1450, "unit": "nM"},
      {"measurement": "potency estimated from few doses", "setting": "NLK", "result": 94.9, "unit": "nM"},
      {"measurement": "potency estimated from few doses", "setting": "PKN3; CATDS: 8.07286972312308E-2", "result": 168, "unit": "nM"},
      {"measurement": "potency estimated from few doses", "setting": "PTK6", "result": 582, "unit": "nM"},
      {"measurement": "potency estimated from few doses", "setting": "RET", "result": 80, "unit": "nM"},
      {"measurement": "potency estimated from few doses", "setting": "RIPK2; CATDS: 0.22838556729877599", "result": 34.9, "unit": "nM"},
      {"measurement": "potency estimated from few doses", "setting": "RIPK3", "result": 948, "unit": "nM"},
      {"measurement": "potency estimated from few doses", "setting": "SIK3", "result": 2090, "unit": "nM"},
      {"measurement": "potency estimated from few doses", "setting": "SLK", "result": 1310, "unit": "nM"},
      {"measurement": "potency estimated from few doses", "setting": "TESK2", "result": 828, "unit": "nM"},
      {"measurement": "potency estimated from few doses", "setting": "TGFBR1; CATDS: 6.0050656716600502E-2", "result": 293, "unit": "nM"},
      {"measurement": "potency estimated from few doses", "setting": "TGFBR2", "result": 151, "unit": "nM"}
    ]},
    {"smiles": "Cc1ccc2c(-c3ccnc(Nc4ccccc4)n3)c(-c3ccc(F)cc3)nn2n1", "note": "[GW833373X]", "values": [
      {"measurement": "potency estimated from few doses", "setting": "ACVR1B; CATDS: 8.2410499697195994E-2", "result": 193, "unit": "nM"},
      {"measurement": "potency estimated from few doses", "setting": "ACVR2B; CATDS: 4.1971231951758399E-2", "result": 1090, "unit": "nM"},
      {"measurement": "potency estimated from few doses", "setting": "CSNK1A1", "result": 1640, "unit": "nM"},
      {"measurement": "potency estimated from few doses", "setting": "CSNK1D; CATDS: 5.8055493904437101E-2", "result": 418, "unit": "nM"},
      {"measurement": "potency estimated from few doses", "setting": "CSNK1E; CATDS: 4.09740757969334E-2", "result": 1190, "unit": "nM"},
      {"measurement": "potency estimated from few doses", "setting": "DDR1", "result": 543, "unit": "nM"},
      {"measurement": "potency estimated from few doses", "setting": "DDR2", "result": 1050, "unit": "nM"},
      {"measurement": "potency estimated from few doses", "setting": "GAK", "result": 56.5, "unit": "nM"},
      {"measurement": "potency estimated from few doses", "setting": "MAPK10", "result": 87.1, "unit": "nM"},
      {"measurement": "potency estimated from few doses", "setting": "MAPK14; CATDS: 0.11490787983313", "result": 106, "unit": "nM"},
      {"measurement": "potency estimated from few doses", "setting": "MAPK8", "result": 1800, "unit": "nM"},
      {"measurement": "potency estimated from few doses", "setting": "MAPK9", "result": 105, "unit": "nM"},
      {"measurement": "potency estimated from few doses", "setting": "MAPKAPK2; CATDS: 0.100968971541066", "result": 132, "unit": "nM"},
      {"measurement": "potency estimated from few doses", "setting": "PKN3; CATDS: 3.6917744645490899E-2", "result": 1840, "unit": "nM"},
      {"measurement": "potency estimated from few doses", "setting": "PRKD2", "result": 511, "unit": "nM"},
      {"measurement": "potency estimated from few doses", "setting": "PRKD3", "result": 906, "unit": "nM"},
      {"measurement": "potency estimated from few doses", "setting": "RIPK2; CATDS: 5.33565185229085E-2", "result": 520, "unit": "nM"},
      {"measurement": "potency estimated from few doses", "setting": "TGFBR1; CATDS: 4.4217762618850402E-2", "result": 909, "unit": "nM"}
    ]}
  ]
}
